Where “and” joins values, the source holds several entries; their conditions need not be identical. Equal entries are not always repeated. The whole screen tested about 5,500 compounds, of which about 2,000 (36%) were called active. Roughly 18% stayed inconclusive and do not appear here. Cut-off read from the data, not from the text of the source: active = normalized growth mostly below about 0.91 (no sharp cut-off); inconclusive = no clear call, values can overlap the other calls; inactive = mostly above about 0.92. The list shows a part of the results.
Experiment: chemical genetic growth profiling, strain panel (AID 1159580);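 note: tested at 20 µM; growth read once vehicle control cultures reached saturation at 30 °C; 1 = growth at the plate median or of vehicle wells; lower values mean less growth of the strain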
Conditions: growth OD

Measured: normalized growth

CCCC(C(=O)OCCN(CC)CC)(c1ccccc1)c1ccccc1
inactive: S. cerevisiae deletion strains, locus YJR075W, strain HOC1, stronger effect = lower value 1 and 0.971 | S. cerevisiae deletion strains, locus YKL009W, strain mrt4, stronger effect = lower value 0.982 | S. cerevisiae deletion strains, locus YKL068W, stronger effect = lower value 0.995 | S. cerevisiae deletion strains, locus YKL085W, strain MDH1 (second series), stronger effect = lower value 0.99 | S. cerevisiae deletion strains, locus YKL085W, strain MDH1, stronger effect = lower value 0.99 | S. cerevisiae deletion strains, locus YKL160W, strain elf1, stronger effect = lower value 0.982 | S. cerevisiae deletion strains, locus YKL190W, strain CNB1, stronger effect = lower value 0.995 | S. cerevisiae deletion strains, locus YKR001C, strain vps1, stronger effect = lower value 0.999 | S. cerevisiae deletion strains, locus YKR026C, strain gcn3, stronger effect = lower value 1 | S. cerevisiae deletion strains, locus YKR091W, strain srl3, stronger effect = lower value 1 | S. cerevisiae deletion strains, locus YLL001W, strain dnm1, stronger effect = lower value 0.998 | S. cerevisiae deletion strains, locus YLL026W, stronger effect = lower value 1.01 | S. cerevisiae deletion strains, locus YLL041C, strain sdh2, stronger effect = lower value 1 | S. cerevisiae deletion strains, locus YLR027C, strain aat2, stronger effect = lower value 1 | S. cerevisiae deletion strains, locus YLR039C, strain RIC1, stronger effect = lower value 1.16 | S. cerevisiae deletion strains, locus YLR058C, strain SHM2, stronger effect = lower value 1.01 | S. cerevisiae deletion strains, locus YLR102C, strain apc9, stronger effect = lower value 0.994 | S. cerevisiae deletion strains, locus YLR113W, strain HOG1, stronger effect = lower value 0.966 | S. cerevisiae deletion strains, locus YLR221C, strain rsa3, stronger effect = lower value 0.991 | S. cerevisiae deletion strains, locus YLR258W, strain gsy2, stronger effect = lower value 0.989 | S. cerevisiae deletion strains, locus YLR262C, strain YPT6 (second series), stronger effect = lower value 1.12 | S. cerevisiae deletion strains, locus YLR262C, strain YPT6, stronger effect = lower value 1.25 | S. cerevisiae deletion strains, locus YLR268W, strain sec22, stronger effect = lower value 0.977 | S. cerevisiae deletion strains, locus YLR320W, strain mms22, stronger effect = lower value 0.968 | S. cerevisiae deletion strains, locus YLR330W, strain CHS5, stronger effect = lower value 1.01 | S. cerevisiae deletion strains, locus YLR342W, strain FKS1 (second series), stronger effect = lower value 0.941 | S. cerevisiae deletion strains, locus YLR342W, strain FKS1, stronger effect = lower value 0.999 | S. cerevisiae deletion strains, locus YLR357W, strain rsc2, stronger effect = lower value 0.935 | S. cerevisiae deletion strains, locus YLR370C, strain arc18, stronger effect = lower value 1 | S. cerevisiae deletion strains, locus YLR371W, strain rom2, stronger effect = lower value 0.985 | S. cerevisiae deletion strains, locus YLR384C, strain iki3, stronger effect = lower value 1.01 | S. cerevisiae deletion strains, locus YLR418C, strain cdc73, stronger effect = lower value 0.883 | S. cerevisiae deletion strains, locus YML016C, strain PPZ1, stronger effect = lower value 1.01 | S. cerevisiae deletion strains, locus YML032C, strain rad52, stronger effect = lower value 0.989 | S. cerevisiae deletion strains, locus YML120C, strain ndi1, stronger effect = lower value 0.989 | S. cerevisiae deletion strains, locus YML124C, strain tub3, stronger effect = lower value 0.995 | S. cerevisiae deletion strains, locus YMR058W, strain fet3, stronger effect = lower value 1 | S. cerevisiae deletion strains, locus YMR078C, strain ctf18, stronger effect = lower value 0.99 | S. cerevisiae deletion strains, locus YMR125W, strain sto1, stronger effect = lower value 1.01 | S. cerevisiae deletion strains, locus YMR129W, stronger effect = lower value 0.983 | S. cerevisiae deletion strains, locus YMR205C, strain PFK2, stronger effect = lower value 0.972 | S. cerevisiae deletion strains, locus YMR223W, strain ubp8, stronger effect = lower value 0.967 | S. cerevisiae deletion strains, locus YMR231W, strain pep5, stronger effect = lower value 1.01 | S. cerevisiae deletion strains, locus YMR263W, strain SAP30, stronger effect = lower value 1 | S. cerevisiae deletion strains, locus YMR307W, strain GAS1, stronger effect = lower value 1.03 | S. cerevisiae deletion strains, locus YNL067W, strain RPL9B, stronger effect = lower value 0.996 | S. cerevisiae deletion strains, locus YNL071W, strain lat1, stronger effect = lower value 0.957 | S. cerevisiae deletion strains, locus YNL128W, strain TEP1, stronger effect = lower value 0.992 | S. cerevisiae deletion strains, locus YNL153C, strain GIM3, stronger effect = lower value 1.02 and 1.01 | S. cerevisiae deletion strains, locus YNL183C, strain NPR1, stronger effect = lower value 0.946 | S. cerevisiae deletion strains, locus YNL197C, strain WHI3, stronger effect = lower value 1.01 | S. cerevisiae deletion strains, locus YNL209W, strain ssb2, stronger effect = lower value 1.02 | S. cerevisiae deletion strains, locus YNL224C, strain SQS1, stronger effect = lower value 1.02 | S. cerevisiae deletion strains, locus YNL233W, strain BNI4, stronger effect = lower value 1.01 | S. cerevisiae deletion strains, locus YNL248C, strain rpa49, stronger effect = lower value 0.989 | S. cerevisiae deletion strains, locus YNL250W, strain rad50, stronger effect = lower value 0.981 | S. cerevisiae deletion strains, locus YNL271C, strain bni1, stronger effect = lower value 0.994 | S. cerevisiae deletion strains, locus YNL298W, strain CLA4, stronger effect = lower value 0.989 | S. cerevisiae deletion strains, locus YNL307C, strain MCK1, stronger effect = lower value 0.983 | S. cerevisiae deletion strains, locus YNL322C, strain KRE1 (second series), stronger effect = lower value 1.01 | S. cerevisiae deletion strains, locus YNL322C, strain KRE1, stronger effect = lower value 0.985 | S. cerevisiae deletion strains, locus YNR049C, strain mso1, stronger effect = lower value 1.01 | S. cerevisiae deletion strains, locus YNR052C, strain pop2, stronger effect = lower value 0.986 | S. cerevisiae deletion strains, locus YOL006C, strain TOP1, stronger effect = lower value 1.05 | S. cerevisiae deletion strains, locus YOL012C, strain htz1 0.951 | S. cerevisiae deletion strains, locus YOL147C, strain pex11, stronger effect = lower value 0.995 | S. cerevisiae deletion strains, locus YOR001W, strain rrp6, stronger effect = lower value 0.977 | S. cerevisiae deletion strains, locus YOR061W, strain CKA2, stronger effect = lower value 1.01 | S. cerevisiae deletion strains, locus YOR069W, strain VPS5, stronger effect = lower value 1 | S. cerevisiae deletion strains, locus YOR070C, strain gyp1, stronger effect = lower value 1 | S. cerevisiae deletion strains, locus YOR080W, strain dia2, stronger effect = lower value 0.993 | S. cerevisiae deletion strains, locus YOR083W, strain WHI5 (second series), stronger effect = lower value 0.993 | S. cerevisiae deletion strains, locus YOR083W, strain WHI5, stronger effect = lower value 0.983 | S. cerevisiae deletion strains, locus YOR106W, strain vam3, stronger effect = lower value 0.979 | S. cerevisiae deletion strains, locus YOR136W, strain idh2, stronger effect = lower value 0.993 | S. cerevisiae deletion strains, locus YOR144C, strain elg1, stronger effect = lower value 0.989 | S. cerevisiae deletion strains, locus YOR184W, strain ser1, stronger effect = lower value 0.99 | S. cerevisiae deletion strains, locus YOR231W, strain MKK1, stronger effect = lower value 0.98 | S. cerevisiae deletion strains, locus YOR265W, strain rbl2, stronger effect = lower value 1.01 | S. cerevisiae deletion strains, locus YOR270C, strain vph1, stronger effect = lower value 0.942 | S. cerevisiae deletion strains, locus YOR290C, strain snf2, stronger effect = lower value 0.998 | S. cerevisiae deletion strains, locus YOR316C, strain cot1, stronger effect = lower value 1 | S. cerevisiae deletion strains, locus YPL051W, strain arl3, stronger effect = lower value 0.972 | S. cerevisiae deletion strains, locus YPL055C, strain LGE1, stronger effect = lower value 1.01 | S. cerevisiae deletion strains, locus YPL078C, strain atp4, stronger effect = lower value 0.998 | S. cerevisiae deletion strains, locus YPL106C, strain sse1, stronger effect = lower value 1.02 | S. cerevisiae deletion strains, locus YPL240C, strain hsp82, stronger effect = lower value 0.998 | S. cerevisiae deletion strains, locus YPL241C, strain CIN2, stronger effect = lower value 1 | S. cerevisiae deletion strains, locus YPL256C, strain CLN2, stronger effect = lower value 0.994 | S. cerevisiae deletion strains, locus YPR119W, strain clb2, stronger effect = lower value 0.996 | S. cerevisiae deletion strains, locus YPR141C, strain kar3, stronger effect = lower value 0.996 | S. cerevisiae deletion strains, locus YPR163C, strain tif3, stronger effect = lower value 0.995 | S. cerevisiae deletion strains, locus YPR167C, strain met16, stronger effect = lower value 0.993 | S. cerevisiae deletion strains, strain wtn01, stronger effect = lower value 0.974 | S. cerevisiae strains, strain wild type, stronger effect = lower value 1.01

From PubChem BioAssay AID1159580 (chemical genetic matrix, 2015)
